High-throughput results deposited in PubChem by several laboratories.
Shown are actives, neighbours in structure and some others; about 1.5% of the full set was active somewhere.
DAGLB inhibitor: DAGLB lipase inhibitors, primary screen, biochemical, fluorescence, HTS; Diacylglycerol lipase-beta (Homo sapiens), Q8NCG7; 340,000 tested, 0.059% active; inhibition, % at 5.17 µM; AID 504411, 2011; HEK293T DAGLB membrane lysate, EnzChek fluorogenic substrate; in the data active = inhibition above about 34%;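 note: 0% = enzyme with vehicle and 100% = wells lacking enzyme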
iPSC survival up: enhancers of single-cell hiPSC survival, primary screen, ATPlite luminescence; survival enhancement, % at 20 µM; 360,000 tested, 0.044% active; 100% = ROCK inhibitor wells, 0% = DMSO; in the data active = survival enhancement above about 18%;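 note: cells exposed to compounds for 16 hours before the ATP read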
ABCB6 inh 2: ABCB6 transporter inhibitors, primary screen, K562-ABCB6 cells, flow cytometry, MLPCN library; ATP-binding cassette sub-family B member 6 (Homo sapiens), Q9NP58; K562-ABCB6 porphyrin accumulation, 1 h; hits give low values; fluorescence ratio to DMSO, % at 10 µM; 360,000 tested, 0.19% active;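 active = fluorescence ratio to DMSO below 75%, the collection mean minus 3 SD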;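 note: signal is porphyrin accumulated inside mitochondria; 100% equals median channel fluorescence of DMSO control wells; lower ratio means ABCB6 inhibition with less porphyrin fluorescence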
ANO1 activ: TMEM16A chloride channel activators or potentiators, primary screen, cell-based, HTS; Anoctamin-1 (Mus musculus), Q8BHY3; HEK293 TMEM16A/YFP-H148Q/I152L, iodide quench fluorescence; hits give low values; B-score at 10 µM; 340,000 tested, 0.3% active; AID 623877, 2012;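 active = fluorescence-ratio B-score plate-corrected deviation score at least 3 library SD below zero, with starting fluorescence score within 5 deviations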;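 note: channel opened by trigger with iodide after compound preincubation; score built on the fluorescence ratio of max minus min over baseline; more negative score means more quench and so TMEM16A activation or potentiation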
ANO1 block: TMEM16A chloride channel inhibitors, primary screen, cell-based, HTS | Anoctamin-1 (Mus musculus), Q8BHY3 | HEK293 TMEM16A/YFP iodide influx fluorescence, ionomycin | normalized B-score (activity score, 25-100; higher = stronger inhibition) at 10 µM | 310,000 tested, 1.2% active | AID 588511, 2011;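 active = ratio plate-corrected score three or more library SD toward inhibition, starting fluorescence score within five deviations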;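 note: score derived from kinetic fluorescence span divided by baseline fluorescence per well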
Numbers without * were called inactive; i = inactive; / = no result shown.

SMILES | DAGLB inhibitor | iPSC survival up | ABCB6 inh 2 | ANO1 activ | ANO1 block
CC(C)CCNC(=O)CCCOc1ccccc1 | 1 | -1 | 99 | -4.6* | i
CCc1ccc(-c2nc(CSCC(=O)N3CCN(c4ccccn4)CC3)c(C)o2)cc1 | -2 | 3 | 90 | i | 100*
C#CCOCCOCCOCCNc1nc(N2CCN(C(=O)CCCCCCCCCCNC(=O)[C@H](CCCCN)n3cc(C)nn3)CC2)nc(N2CCN(C(=O)CCCCCCCCCCNC(=O)[C@H](CCCN=C(N)N)n3cc(C[C@@H](C)CC)nn3)CC2)n1 | / | / | / | / | 100*
COc1cc(/C=C2\SC(=Nc3ccccc3)N(Cc3ccco3)C2=O)ccc1OC(C)C(=O)O (stereo unspecified) | 2 | -2 | 101 | i | i
COc1ccc(OC)c2cc3ccccc3cc12 | -2 | 0 | 110 | -8.3* | /
CCc1cc(-c2[nH]ncc2-c2ccc(OC)cc2)c(O)cc1O | 0 | 2 | 89 | i | i
CC(C)(C)c1ccc(C(=O)NNC(=O)c2ccc(Cl)cc2)cc1 | 0 | -1 | 99 | i | i
COC(=O)c1c(C)oc2ccc(N(C(=O)c3ccncc3)S(=O)(=O)c3ccc(C)cc3)cc12 | -2 | -2 | 101 | i | 100*
Cc1ccc(C(=O)N/C(=C\c2cccs2)C(=O)N2CCN(C)CC2)cc1C | 1 | 0 | 100 | i | i
CC(C)(C)c1ccc(CC(=O)N2CCC2(C)C(=O)NCc2ccc3c(c2)OCO3)cc1 (stereo unspecified) | / | -1 | 101 | / | /
CC1=CC2C(C3C=CC2(C)C(=O)C3(C)O)C(C)(O)C1=O (stereo unspecified) | -1 | -3 | 103 | i | /
CCCCSc1nc(C)cc(SCC(=O)N/N=C/c2cccc(OC)c2O)n1 | 1 | 0 | 104 | i | 100*
Cc1ccc(-n2nc3c(=O)n(CC(=O)NC4CCCCC4)nc(C)c3c2C)cc1 | 0 | 0 | 97 | i | i
COc1ccc(/C=N/Nc2cc(N3CCCC3)nc(N3CCCC3)n2)cc1 | 0 | -4 | 107 | -19* | i
C[C@@H]1CN([C@H](C)CO)C(=O)c2cc(Br)cnc2O[C@H]1CN(C)C(=O)Nc1ccc2c(c1)OCO2 | 2 | 2 | 94 | / | /
O=C(Cn1nc(C(=O)O)c2ccccc2c1=O)Nc1cccc(S(=O)(=O)N2CCCCC2)c1 | 0 | 1 | 102 | i | /
CCCCCCCCNC(C)C(O)c1ccc(SC(C)C)cc1 (stereo unspecified) | -1 | -5 | 95 | i | 25*
CCOC(=O)N1CCN(C(=O)c2c[nH]c3ccc(S(=O)(=O)N(C)c4cccc(C)c4)cc3c2=O)CC1 | -1 | 0 | 98 | -6.3* | i
CSc1ncnc2c1ncn2CCCNCCCc1ccccc1 | -1 | 6 | 95 | / | /
O=c1cc(-c2ccc(O)c(O)c2)oc2cc(O[C@@H]3O[C@H](CO)[C@@H](O)[C@H](O)[C@H]3O)cc(O)c12 | -1 | 1 | 98 | -16* | /
COc1ccc(NC(=O)c2cc(C3CCCCN3C(=O)OCCF)on2)c(C)c1 (stereo unspecified) | / | 0 | 101 | / | /
Cc1ccc(C(=O)CCC(=O)NC2=NCCS2)cc1 | 1 | 2 | 103 | i | /
CC1(c2ccc(OC(F)F)cc2)NC(=O)N(CC(=O)Nc2ccc(OC(F)F)cc2)C1=O (stereo unspecified) | 0 | 1 | 97 | -14* | i
O=[N+]([O-])c1ccc2cc[nH]c2c1 | -1 | -2 | 103 | i | /
Nc1cc(=O)[nH]c(SCc2cccc3ccccc23)n1 | 2 | 1 | 99 | i | i
COc1ccc(-c2noc(-c3ccccc3-c3ccccc3)n2)cc1 | -12 | -3 | 96 | i | 25*
Cc1ccc(OCCCC(=O)Nc2ccc(S(N)(=O)=O)cc2)cc1 | -1 | 3 | 94 | -5.3* | i
CCCCc1ccc(NC=C2C(=O)OC3(CCCCC3)OC2=O)cc1 | 0 | 4 | 91 | -19* | i
Cc1nn(-c2ccc(C(=O)NCC(c3ccco3)N3CCCC3)cc2)c(C)c1Cl (stereo unspecified) | -1 | 0 | 104 | i | /
Cc1nn(Cc2ccccc2)c(C)c1C(=O)N1CCN(CC(=O)Nc2ccc(F)cc2)CC1 | 0 | -3 | 100 | i | /
